Source: PubChem BioAssay AID1347073 (National Center for Advancing Translational Sciences (NCATS), 2019)
The whole screen tested about 45,000 compounds, of which about 200 (0.44%) were called active. Another 7% or so got no clear call; they are omitted. The sample as a whole holds a higher share of actives than the screen did. Values without a mark were called inactive. The call rests on the fitted dose curve; in most records, active means well fitted activation curve with a large enough effect; inconclusive means small, poorly fitted or top-dose-only effect; inactive means no such curve, though single readings can be large or run the other way.

Test: qHTS of TDP-43 Inhibitors: NCGC Sytravon Library Screen; further: nearly all actives have a fitted effect of over 55% in size; on growth rescue (activation): 0% is about no effect
Conditions: yeast TDP-43 toxicity rescue, BacTiter-Glo growth, 24 h; series mostly up to 46.1 µM; growth rescue (activation): at the top concentration
Description: The goal of this project is to identify new chemical probes capable of reversing the toxicity associated with TDP-43 which is associated with frontotemporal lobar degeneration and amyotrophic lateral sclerosis. These compounds will provide a complementary approach to deciphering the tangled mechanisms of toxicity and protection that we have uncovered through genome-wide genetic screens and are beginning to uncover in a large-scale proteomics analysis with mass spectroscopy. To this end, a miniaturized assay was developed to be screened against the Molecular Libraries Small Molecule Repository (MLSMR) to discover TDP-43 inhibitors. Please note that in the set-up this yeast-based assay compounds that inhibit as TDP-43, have a read-out as activators. NIH Chemical Genomics Center [NCGC] NIH Molecular Libraries Probe Centers Network [MLPCN] Assay Submitter (PI): Susan Lindquist, Whitehead Institute/MIT MLPCN Grant: R21 NS060957
Dispense 2.5 microL yeast galactose medium per 1536-well plate, pin compound, dispense 2.5 microL TDP-43 expressing yeast in galactose medium at OD600=0.02 (pregrown in raffinose medium to mid-log phase) per well, incubate for 24 hr at 30 deg C, and cell growth will be measured using 5 microL of Bactiter/Glo reagent to entire plate and read using Luminescence Protocol in ViewLux.
Potency means the concentration at half of the fitted maximal effect.

Compound	growth rescue (activation) [%]	Potency
CC(OC(=O)c1ccc(Cl)cc1O)C(=O)NCCC1=CCCCC1 (centres undefined)	-10.8	
COc1ccc(NC(=O)C2Cc3c(-c4ccc(Cl)cc4)ccnc3O2)cc1 (centres undefined)		20 µM (active)
CC(=O)Oc1ccc2c(=O)oc(-c3ccc([N+](=O)[O-])cc3)nc2c1	6.06	
CN(C)S(=O)(=O)N1CCN(c2ccc([N+](=O)[O-])cc2)CC1	5.23	
O=C1c2ccccc2C(=O)c2c1cccc2N1CCN(C/C=C/c2ccccc2)CC1	24.5	
Cc1noc(C)c1-c1ccc(C(=O)NCc2ccncc2)c2occc12	-0.761	
O=C(O)C(F)(F)C(NCc1ccccc1)c1ccccc1 (centres undefined)	-7.2	
O=C(CN1C(=O)NC2(CCCC2)C1=O)NCC1CCCO1 (centres undefined)	-2.83	
COc1ccc(CN2CCC(C)(Oc3cccc(F)c3)C2)c2ccccc12 (centres undefined)	-7.83	
COc1cc(C(c2c(NC(=O)c3ccco3)sc(C)c2C)N2CCOCC2)cc(OC)c1OC (centres undefined)	20.2	
CCc1ccc(OC2(C)CCN(CCOc3ccc(C)cc3)C2)cc1 (centres undefined)	16.9	
CCOc1ccccc1Oc1cn[nH]c1-c1ccc(OC)cc1O		15.8 µM (active)
Cc1cccc(NC(=S)N2CCC(O)CC2)c1C	11.9	
COc1cccc(CNc2nc(C(F)(F)F)nc3ccccc23)c1		15.8 µM (active)
CC1CCN(c2ccc(C(=O)Nc3nnc(C4CC4)s3)cc2[N+](=O)[O-])CC1	1.71	
COc1ccc(C(=O)OCc2cc(=O)n3ccsc3n2)cc1F	21.7	
O=C(COc1ccc(Br)cc1F)NCC1(N2CCCCC2)CCCCC1	-1.19	
C=CCN1C(=O)C(O)(CC(=O)c2ccccn2)c2ccccc21 (centres undefined)	2.18	
CN(c1ccccc1)S(=O)(=O)c1cccc(NC(=O)Cc2c(F)cccc2Cl)c1	9.22	
Nc1nc(SCC(=O)NN(c2ccccc2)c2ccccc2)n[nH]1	-8.42	
Cc1cc(C)cc(N(CC(=O)NC2CCCC2)C(=O)CCC(=O)Nc2nccs2)c1	4.02	
Cc1ccc(OCc2n[nH]c(=S)n2-c2ccc(C)cc2)cc1	12.9	
CN(C)c1ccnc(Nc2ccc(F)cc2)c1C#N	9.98	
O=C(NCCc1ccc(F)cc1)c1n[nH]c2ccccc12	28.9	
Cc1nn(-c2ccccc2)c2c1C(c1cccc([N+](=O)[O-])c1)N(c1ccccc1)C(=O)N2 (centres undefined)	-1.22	
N/C(=N\OC(=O)c1ccc2c(c1)OCO2)c1ccc(Br)cc1		3.55 µM (active)
CC1(C(=O)NCc2ccc3c(c2)OCO3)CCN1C(=O)Cc1cccc2ccccc12 (centres undefined)	22.8	

Compound	growth rescue (activation) [%]	Potency
O=S(=O)(Nc1ncnc2sccc12)c1cccc(F)c1	19.2	
CC(=O)NC(CC(=O)Nc1ccc(S(=O)(=O)N2CCOCC2)cc1)c1ccccc1 (centres undefined)	21.1	
Cc1nc(CN2CCN(C(=O)CCc3nnc(Cc4c[nH]c5ccccc45)o3)CC2)cs1	5.06	
Cc1ccc(Cl)cc1NC(=S)N(CCN(C)C)Cc1cccs1	18.7	
O=C1NC(c2ccc(-c3ccccc3[N+](=O)[O-])o2)C(C(=O)c2ccc(Cl)cc2)C(O)(C(F)(F)F)N1 (centres undefined)	7.15	
CNCC(O)CN1CCN(c2ccccc2OC)CC1 (centres undefined)	-12.4	
N#Cc1ccccc1NC(=O)c1ccc2c(c1)OCO2	15.1	
Cn1c(NCc2cccnc2)nc2cc(-c3ccc(F)cc3)sc2c1=O	0.425	
CCN(CC)C(=O)CN(c1cccc([N+](=O)[O-])c1)S(=O)(=O)c1ccccc1	-34.4	
O=C(O)CC/C(=C\c1cc2c(cc1Br)OCO2)c1nc2ccccc2s1	14.9	
COc1ccc(OCC(=O)Nc2cc(C)c(Cl)cc2OC)c([N+](=O)[O-])c1	12.2	
O=C(NCCc1ccccc1)c1ccc2c(c1)N(Cc1ccccc1)C(=O)c1ccccc1S2(=O)=O	14	
O=C(Nc1ccc(Cl)cc1)c1csc([C@H]2C[C@H](O)[C@@H](CO)O2)n1	-7.86	
Cc1cc(C)nc(N/N=C/c2c(C)oc3ccccc23)n1	13.5	
O=C(Nc1ccccc1)/C(=C\c1ccco1)NC(=O)c1ccco1	2	
COc1ccccc1OCc1ccc(C(=O)NC(C)c2ccccc2)o1 (centres undefined)	-10.7	
CC(C)=CCN1CCN(Cc2ccc(Oc3ncccn3)cc2)CC1CCO (centres undefined)	2.62	
Cc1ccc(NC(=O)CN(C)C(=O)c2ccc(Br)o2)cc1	-3.69	
O=C(NCc1ccc(F)cc1)c1cc(C2CCCCN2C(=O)c2cccs2)on1 (centres undefined)	22.8	
COCCCNC(=O)c1ccc(-c2c(C)noc2C)c2ccoc12	14.9	
COC(=O)c1ccc(CN2CCC(CO)(Cc3ccc(OC)cc3)CC2)cc1	-3.6	
Cc1nc2c(OCc3ccc(Cl)cc3Cl)cccn2c1N(C)CC1CC1	-1.5	
CC(=O)C1=C(C)NC2=C(C(=O)CC(C)(C)C2)C1C (centres undefined)	7.05	
CCOC(=O)Cc1csc(NC(=O)CSc2ccc(Br)cc2)n1		12.6 µM (active)
Cc1cccc(C(=O)N2CCN(S(=O)(=O)N3CCCCC3)CC2)c1	28.1	
CCn1cc(C(=O)NCC(=O)NC(C)(C)CO)c(=O)c2cc3c(cc21)OCO3	6.6	
O=C(c1ccc(F)cc1)N1CCC(n2nnc3ccccc32)CC1	1.07	

Compound	growth rescue (activation) [%]	Potency
O=C(Cc1ccccc1)Nc1c(Cl)ccc2nsnc12	-0.414	
CCOc1ccc(S(=O)(=O)N2CCC(C(=O)NCc3ccccn3)CC2)cc1Cl	-4.66	
CCOc1ccc(C(C)=O)cc1CSc1nnc(-c2ccncc2)n1CCOC	-4.62	
COc1ccc(NC(=O)C2(C)Cc3c(-c4cccc(NC(C)=O)c4)ccnc3O2)cc1 (centres undefined)	-1.39	
O=C(C1CCN(Cc2ccc(Cl)cc2)CC1)N1CCN(Cc2ccc3c(c2)OCO3)CC1	14.4	
Nn1c(SCC(=O)Nc2ccc3c(c2)CCC3)nnc1C1CC1	12	
CCCCN(CC)CCCNC(=O)c1ccc(CSc2nc3ccncc3[nH]2)cc1	9.62	
NS(=O)(=O)c1ccc(CCNc2nc(C(F)(F)F)nc3ccccc23)cc1	10.7	
CCNC(=O)C1(C)CCCN(Cc2noc(-c3ccccc3OC)n2)C1 (centres undefined)	8.22	
CC(Oc1ccccc1F)C(=O)NN (centres undefined)	7.92	
Cc1nc(C(F)(F)F)ccc1C(=O)N1CCC1(C)C(=O)NS(=O)(=O)c1ccccc1 (centres undefined)	14	
OC[C@@H]1CN(Cc2ccc3c(c2)OCO3)C[C@H](n2cnc3c(NCc4ccco4)ncnc32)O1	8.28	
O=C(COC(=O)c1ccncc1)Nc1ccc2c(c1)OCO2	5.9	
COc1ccc(-c2[nH]ncc2CN(C)Cc2cc(C)[nH]n2)c(F)c1	-11.4	
COc1ccc(NC(=O)C2COc3ccccc3O2)cc1 (centres undefined)	20.8	
CCNc1nc(NCC)nc(N/N=C/c2ccc(O)c(OC)c2)n1	8.29	
NS(=O)(=O)c1ccc(N2C(=O)C3C4CC(C(Br)C4Br)C3C2=O)cc1 (centres undefined)	5.23	
O=C(c1cccs1)c1cn(CCOc2ccc(Cl)cc2)c2ccccc12	-4.83	
O=C(c1cccc(S(=O)(=O)N2CCCC2)c1)N(Cc1ccco1)C1CCS(=O)(=O)C1 (centres undefined)	2.24	
COc1ccc(C(=O)NC2CCN(C(=O)Nc3ccc(F)cc3)CC2)cc1	4.62	
CC(=O)NC(Cc1ccc(F)c(F)c1)C(=O)NC1CCN(c2nnnn2-c2ccccc2)CC1 (centres undefined)	-0.882	
O=C(CN1CCC(O)(c2cccc(C(F)(F)F)c2)CC1)NCCc1ccccc1	-14.5	
Cc1cccc(C(=O)NCC(=O)OCC(=O)N2CC3(C)CC2CC(C)(C)C3)c1 (centres undefined)	2.65	
Cc1ccc(S(=O)(=O)N(Cc2ccc(Cl)cc2)c2ccccc2C(=O)NCc2cccnc2)cc1	18.2	
O=C(O)CC1(CC(=O)Nc2cccc(C(F)(F)F)c2)CCCC1	19.5	
